Results on 83 molecules are retold here after PubChem BioAssay (NCI).

Where “and” joins values, the source holds several entries; their conditions need not be identical. Equal entries are not always repeated. The panel holds about 83,000 compounds, 20% with a hit somewhere; the sample as a whole holds those more often.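 Cell lines were cultured in 96-well plates, exposed to a single compound concentration, and assessed for percent growth 48 hours later.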 Values without a mark were called inactive. Calls of active or inactive are those of the source. How the source made its calls: active means growth percent below 10; inactive means the rest.

For this assay, the system named is MDA-MB-468 breast. Kind of assay: NCI-60 one-dose screen, 48 h (100 = growth as untreated, 0 = no growth, -100 = all killed). The settings on record: 10 µM unless noted.

Regarding `Cc1cnc(N)nc1OCC(C)(C)CNC(=O)c1cccc(-c2ccc(S(=O)(=O)Nc3ccc4c(c3)N(C(=O)C3CC3)CCC4)cc2)c1`, the growth is 22.6%. With `O=C1/C(=C(/c2ccccc2)N2CCOCC2)Cc2ccccc21`, the growth is -19% (active). With `Cc1ccccc1-c1nc(C(Cl)Cl)nc2cc(-c3ccccc3)nn12` the figure was 52.7%; with `COc1ccc(NC(=O)CSc2nc(C)c(C(C)=O)n2-c2ccc([N+](=O)[O-])cc2)cc1`, 91.4%. With `Fc1ccc(-c2nn3c(-c4cc(C(F)(F)F)cc(C(F)(F)F)c4)nnc3s2)cc1` the figure was 25.5%; with `CCn1c(Sc2nnc(NC(=O)CSC(=S)N3CCCCC3)s2)nc2c1c(=O)n(C)c(=O)n2C`, 98.7%. As to `CCCCCN(CCCCC)CC(O)c1cc(C)c2ccc3cc(C(C)C)ccc3c2c1` (stereo not drawn), the growth is -71.1% (active). `Clc1nnc2c3ccccc3ccn12`: the growth was 101%.

Turning to `CSc1nn(-c2ccccc2)c2ncnc(Oc3ccccc3)c12`, the growth was 88.6%. Under `COC1=CC(c2ccc[nH]2)=N/C1=C\c1[nH]c(C)c(C(=O)CCCCC(=O)Oc2ccc3c(c2)CCC2C3CC[C@]3(C)[C@@H](O)CC[C@@H]23)c1C` (stereo partly drawn) stands 52.2%; under `Cc1ccc(S(=O)(=O)n2cc(C3C(Cl)C(=O)N3c3ccc(N4CCOCC4=O)cc3)c3ccccc32)cc1` (stereo not drawn), 67.6%. Take `CC1=CC(O)C2CC1C2(C)C` (stereo not drawn): the growth was 105% and 100%.

Take `Cc1cc(NC(=O)Nc2cc(Cl)ccc2C)no1`: the growth was 105%. With `COc1ccc2c(C3=C(c4cn(C)c5ccccc45)C(=O)NC3=O)coc2c1` the figure was 30.5%.

As to `Cn1c(=O)c2c3c(oc2c2ccccc21)C(=O)c1ccccc1C3=O`, the growth was -9.91% (active). With `c1ccc2c(Nc3cccc4ccccc34)cccc2c1` the figure was 61.8%; with `Cc1[nH]c2ccccc2c(=O)c1CC=C(Cl)Cl`, -43.2% (active).

With `CC1=C(N2CCOCC2)C(N2CCOCC2)=C(C)C(=O)C1=O`, the growth was 97.1%. As for `CC1(C)[C@@H](NOCCCN)CC[C@]2(C)[C@H]3C(=O)C=C4[C@@H]5C[C@](C)(C(=O)O)CC[C@]5(C)CC[C@@]4(C)[C@]3(C)CC[C@@H]12`, the growth is -39.5% [100 µM] (active). Under `O=C(c1nn(-c2ccc(Cl)cc2)cc1O)n1nc(C(F)(F)F)cc1-c1ccccc1` stands 32.8%; under `NC(N)=NC1CCCCC1`, 88.8%; under `Oc1nc(NCc2ccccc2)sc1/C=C1\C=Nc2ncccc21`, 58.4%. As to `Cn1c(COC(=O)NCCn2ccnc2)nc2c(N3CCOCC3)nc(-c3ccccc3)nc21`, the growth is -64.1% (active).

Turning to `CCCCN[C@H]1CC[C@@]2(C)[C@@H](CC[C@@]3(C)[C@H]2[C@H](O)C[C@H]2/C(=C(\CCC=C(C)C)C(=O)OC)[C@@H](OC(C)=O)C[C@@]23C)[C@@H]1C`, the growth was 88.9%. With `Cn1c(N)c(N=Cc2ccccc2)c(=O)n(C)c1=O` the figure was 117%; with `CC(C)=NOC(C)C(=O)O` (stereo not drawn), 106%. Under `NC(=O)NCCCC(N)C(=O)O` (stereo not drawn) stands 107%; under `COc1ccc(/C=C2\CCCC3=C2N=C2SC=NN2C3c2ccc(OC)c(OC)c2)cc1OC` (stereo not drawn), 14.5%. Under `CCOC(=O)C(=CNc1ccccc1[N+](=O)[O-])C(=O)OCC` stands 86%.

For the molecule `Cc1cc(O)c(C(C)(C)C)cc1Sc1cc(C(C)(C)C)c(O)cc1C`, the growth is 67.2%. Under `C=CC(=O)N1CC=C(c2cc3c(N[C@H](C)c4ccccc4)ncnc3[nH]2)CC1` stands 33.3%; under `COc1ccc(/C=C/C(=O)/C=C/c2cc3ccc(Cl)cc3[nH]c2=O)cc1`, 87.2%; under `CCCC[P+](c1ccccc1)(c1ccccc1)c1ccccc1`, -6.92% (active). Under `C=C(c1ccc(C(=O)O)c(F)c1)c1cc2c(cc1C)C(C)(C)CCC2(C)C` stands 97.6%; under `CC(NCCC(c1ccccc1)c1ccccc1)c1ccccc1` (stereo not drawn), 49%; under `N#Cc1cnc2cc(OC[C@@H](O)CO)c(NC(=O)CC3CSSC3)cc2c1Nc1ccc(OCc2cccc(F)c2)c(Cl)c1`, -74.8% (active). Under `CC1(C)CC(=O)c2c(nn(-c3ccc(Br)cc3)c2-c2cn(-c3ccccc3)nc2-c2cccnc2)C1` stands 107%.

`COc1cccc(NCc2nnc(Nc3ccc(Cl)cc3)c3ccccc23)c1`: the growth was -21.9% (active). As for `CN1CCN(Cc2ccc(NC(=O)c3cncc(C#Cc4cnc5[nH]ncc5c4)c3)cc2C(F)(F)F)CC1`, the growth was 40%. Under `C=C1C(=O)O[C@H]2[C@H]1CC/C(COC(=O)C(=O)c1c[nH]c3ccc(OC)cc13)=C\CC[C@@]1(C)O[C@@H]21` stands -67.5% (active). With `O=c1[nH]c(Sc2sc3ccc(Cl)cc3c2CBr)nc(=S)[nH]1` the figure was 19.1%. Turning to `Cc1ccc(S(=O)(=O)c2nc(-c3ccccc3)oc2SCC(N)=O)cc1`, the growth was 91.7%.

Regarding `COc1cc2oc(-c3cccc(NC(=O)c4cc(NC(=O)[C@H](C)N)ccc4Cl)c3)cc(=O)c2c(OC)c1OC`, the growth was 91.1%. With `COC1=CC(=O)C(OC)=C(O)C1=O` the figure was 91.8%; with `C[C@]12CCC(=O)C=C1CC[C@H]1[C@@H]3C[C@@H](O)[C@](O)(C(=O)CO)[C@@]3(C)C[C@H](O)[C@@]12F`, 128%; with `O=c1[nH]c(=O)c2[nH]c(=O)[nH]c2[nH]1`, 85.6%. Turning to `CS(=O)c1nccc(-c2c(-c3ccc(F)c(OCc4ccc(F)cc4)c3)nc3sccn23)n1` (stereo not drawn), the growth was -69.4% (active). With `OCc1cnc2ccccc2c1NC1CCCCCC1` the figure was 59.8%. Under `O=C1Nc2ccccc2C12CC(c1ccccc1)=NN2` (stereo not drawn) stands 66.4%; under `COC(=O)Cc1cc(COC(C)=O)ccc1C`, 108%. With `Cn1cnc2c(F)c(Nc3ccc(Br)cc3F)c(C(=O)NOCCO)cc21` the figure was 97.3%. `Cc1c(Br)cccc1NC(=O)c1sc2nc3c(cc2c1N)CN(Cc1ccccc1)CC3`: the growth is 16.8%. `CO[C@H]1CC(=O)n2c3ccccc3c3c4c(c5c6ccccc6n1c5c32)C(=O)NC4=O`: the growth was 34.2%. Under `c1ccc(Sc2ncnc3ccccc23)cc1` stands 50.3%; under `COc1cc(CNC(=O)CCSc2nc3ccccc3c(=O)n2Cc2cc(OC)c(OC)c(OC)c2)cc(OC)c1OC`, 1.82% (active); under `CC1CCC(C)N(C)C1` (stereo not drawn), 105%. For the molecule `COc1cc(NC(C)CCCN)c2ncccc2c1Oc1ccc(Cl)cc1` (stereo not drawn), the growth was 58.6%. With `Cc1cc(N2CCCC2)nc(N(CCNc2ccnc3cc(Cl)ccc23)Cc2ccco2)n1` the figure was 13.3%; with `Cc1cc(N2CCCC2)nc(NCc2cc(Nc3ccnc4cc(Cl)ccc34)ccc2F)n1`, -58.7% (active); with `CN1CCN(Cc2ccc(NC(=O)c3cncc(C#Cc4cncn5ccnc45)c3)cc2C(F)(F)F)CC1`, 125%. Under `CNc1cccc2c1C(=O)c1cccc(N)c1C2=O` stands 46.1%; under `C=C1C(=O)O[C@@H]2C[C@@H](C)CCC(=O)[C@](C)(OC(C)=O)C[C@H](OC(=O)/C(C)=C\C)[C@@H]12`, 32.7%; under `CCOc1c(C#N)nnc2c(C#N)c(NC(=O)c3ccccc3)nn12`, 103%.

For `Fc1cccc(-c2[nH]nc3nc(Nc4cccnc4)sc23)c1`, the growth is 11.9%.

Turning to `CCCC1(c2ccccc2)NC(=O)NC1=O` (stereo not drawn), the growth is 104%. With `CC(C)(C)Nc1nc2c(OCCc3ccccc3)cccn2c1-c1ccc([N+](=O)[O-])cc1` the figure was -19.5% (active); with `COc1ccc(-c2nocc2-c2cc(OC)c(OC)c(OC)c2)cc1`, -15.5% (active); with `CNC(=O)c1cc(N2CCc3cc(NC(=O)Nc4ccc(Cl)c(C(F)(F)F)c4)ccc32)ccn1`, 57%. With `COc1ccc(C(O)c2cc3c(N)c(C(=O)Nc4cccc(Cl)c4C)sc3nc2C)cc1` (stereo not drawn) the figure was 8.74% (active); with `CCCCCCNCc1cc(C(C)(C)C)cc(CNCCCCCC)c1O`, -89.8% (active).

On to `COc1ccc(/C=C/c2nc(Nc3ccc(S(=O)(=O)Nc4nc(C)cc(C)n4)cc3)c3ccccc3n2)cc1`, for which the growth is 24%. With `Cc1ccc(NCCN(C)C)c2c(=O)c3ccccc3sc12` the figure was 26%. Under `Nc1nc2ccccc2c2c1S(=O)(=O)c1ccc(Cl)cc1C2=O` stands 10.8%; under `CC(c1ccccc1)N1C(=O)C(C2SC(=S)N(C(C)c3ccccc3)C2=O)SC1=S` (stereo not drawn), 44.2%; under `C/C=C(/C(=C/C)c1ccc(O)cc1)c1ccc(O)cc1`, -15.5% (active). As for `Cc1c(Cl)ccc2c(C(=O)Cl)cc(-c3ccccc3)nc12`, the growth was 101%.

`OC(COc1cccc2ccccc12)CN1CCN(c2ccc(Cl)cc2)CC1` (stereo not drawn): the growth is 58.7% and 96.8%.

Take `CCOC(=O)c1[nH]c(C)c(C(=O)O)c1C`: the growth is 108%. Turning to `CN(CSc1ccc(Cl)cc1)c1ccc(CSc2ccc(Cl)cc2)cc1`, the growth is 17.2%. With `CCOc1ccc([C@@H]2[C@@H](Oc3ccccc3)C(=O)N2c2cc(OC)c(OC)c(OC)c2)cc1` the figure was 29.4%; with `FC(F)(F)c1ccc(CNc2ccc(Cc3c[nH]c4ncc(Cl)cc34)cn2)cn1`, -0.191% (active). With `CC(O)c1ncc(/C=C2\SC(=S)N(Cc3ccccc3)C2=O)s1` (stereo not drawn) the figure was 65.6%; with `Cc1ccc(/C=C/C(=O)C(=O)/C=C/c2ccc(C)cc2)cc1`, 110%.
